Screens deposited in PubChem BioAssay by National Center for Advancing Translational Sciences (NCATS).
Shown are actives, neighbours in structure and some others; about 2.4% of the full set was active somewhere.
Pol iota inh = inhibitors of human DNA polymerase iota; Q9UNA4; Pol iota fluorescent replication assay, 10 min; 390,000 tested, 1% active; Potency, µM (doses to about 115 µM), usual class: inhibitors
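Fluorescent replication assay read twice, at 0 min and 10 min after adding 50 nM (final) substrate. Enzyme (10 nM) and compounds were first incubated 15 min at room temperature; enzyme-free buffer wells were negative controls.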
Pol beta inh = blocks human DNA polymerase beta activity | P06746 | Pol beta primer extension/strand displacement, fluorescence kinetic | Potency, µM (titrated, usually from 114 µM), most hits filed as inhibitors | 340,000 tested, 1.3% active | AID 485314
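Enzyme-only controls used 10 nM Pol beta; buffer lacking enzyme served as negative control. Compound preincubated 15 min, then 50 nM substrate added; 0 and 10 min reads at room temperature.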
FEN1 inh = human FEN1 inhibition. P39748. Recombinant FEN1 flap cleavage, fluorescence, 15 min. Potency, µM (doses to about 114 µM), hits mostly inhibitors. 390,000 tested, 0.35% active. AID 588795; further: nearly all actives have a fitted effect of over 65% in size
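Enzyme 10 nM, 15 min RT preincubation with compound; start with substrate 50 nM final; reads at 0 and 15 min; qHTS titration, four-parameter Hill fit.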
POLK inh = DNA polymerase kappa (human) inhibition; Q9UBT6; purified Pol kappa, fluorescent DNA synthesis assay, 10 min; Potency, µM (doses to about 107 µM), most hits filed as inhibitors; 400,000 tested, 0.53% active
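50 nM final substrate added after 15 min RT preincubation of 10 nM Pol kappa with compound; fluorescence read at 0 and 10 min.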
Pol eta inh = DNA polymerase eta (human) inhibition; Q9Y253; Potency, µM (top dose mostly 114 µM), usual class: inhibitors; recombinant Pol eta, fluorescent DNA replication assay; 390,000 tested, 1.2% active
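Pol eta (10 nM) was preincubated with compounds for 15 min at room temperature, after which fluorescent replication substrate (50 nM final) was added to start the reaction. Fluorescence was read kinetically at 0 and 10 min.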
Tb PGK inh = inhibitors of T. brucei phosphoglycerate kinase; P07378; 380,000 tested, 0.043% active; AID 602233; PGK/GAPDH coupled, Kinase-Glo luminescence, 60 min; Potency, µM (top dose mostly 57.5 µM), most hits filed as inhibitors; further: nearly all actives have a fitted effect of over 60% in size
Target sequence (P07378 whole entry, looked up): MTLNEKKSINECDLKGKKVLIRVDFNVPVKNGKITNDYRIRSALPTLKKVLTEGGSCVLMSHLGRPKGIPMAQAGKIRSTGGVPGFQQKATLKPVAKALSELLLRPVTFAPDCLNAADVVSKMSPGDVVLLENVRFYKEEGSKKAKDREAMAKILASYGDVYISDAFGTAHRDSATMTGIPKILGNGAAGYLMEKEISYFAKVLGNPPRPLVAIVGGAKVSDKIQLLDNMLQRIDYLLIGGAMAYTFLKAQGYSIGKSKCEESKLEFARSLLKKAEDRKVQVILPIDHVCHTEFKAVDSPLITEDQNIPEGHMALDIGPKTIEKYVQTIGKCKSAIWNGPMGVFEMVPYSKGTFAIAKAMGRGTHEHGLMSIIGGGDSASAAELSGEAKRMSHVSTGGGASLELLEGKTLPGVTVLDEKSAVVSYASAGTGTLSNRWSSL
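Luminescent ATP detection (Kinase-Glo Plus) follows a 60-minute room-temperature incubation, with wells lacking PGK as controls. Buffer: 100 mM TEA (pH 7.6), 5 mM MgCl2, 0.01% Tween-20. Coupling enzyme GAPDH (100 nM final) supplies unstable 1,3-BPG in-well.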
Each line names hits and unclear results; the compound was inactive in the other large screens. The call rests on the fitted dose curve; in most records, active means well fitted curve in the direction sought with a large enough effect; inconclusive means small, poorly fitted or top-dose-only effect, or another doubt; inactive means no such curve, though single readings can be large; an effect the other way counts as inactive or inconclusive.

CC(=O)n1cc(N(C(=O)CCl)c2ccc([N+](=O)[O-])cc2)c2ccccc21	Pol iota inh inconclusive, Pol eta inh 40µM
CCOc1ccc(C(=O)NCc2ccco2)cc1	Pol iota inh inconclusive, Pol beta inh 22µM, POLK inh inconclusive, Pol eta inh inconclusive
Nn1c(SCC(=O)NCCN2C(=O)CSC2=O)nnc1-c1ccc(OC(F)F)cc1	none (no result: Pol beta inh)
Cc1ccc2c(c1)c(C)cc(=O)n2CCC(=O)O	Pol beta inh 13µM
Cc1c(OCc2ccc(C(=O)O)o2)ccc2c3c(c(=O)oc12)CCC3	Pol iota inh 40µM, Pol beta inh 35µM, Pol eta inh 18µM, Tb PGK inh inconclusive
CC1(C)C(O)CC[C@]2(C)C1CC[C@@]1(C)C2C(=O)C=C2[C@@H]3C[C@@](C)(C(=O)O)CC[C@@]3(C)CCC21C (some centres not stated)	none (no result: Pol iota inh, Pol beta inh, FEN1 inh, Pol eta inh, Tb PGK inh)
C=CCn1c2ccccc2c(=O)c2cc(C#Cc3ccccn3)ccc21	Pol iota inh inconclusive (no result: Pol beta inh)
NC(=O)CC1Nc2cccc3cccc(c23)NC1=O (configuration not stated)	Pol iota inh inconclusive, Pol beta inh 6.3µM, Pol eta inh inconclusive
Cc1cc(=O)c2cc3nc(-c4cccnc4)oc3c(Br)c2o1	Pol beta inh 40µM (no result: Pol iota inh, FEN1 inh, POLK inh, Pol eta inh, Tb PGK inh)
Cc1ncc(CN2CCCC(C(=O)Nc3ccc(-c4ccco4)cc3)C2)cn1 (configuration not stated)	Pol iota inh 32µM, POLK inh inconclusive, Pol eta inh inconclusive
O=C(CCS(=O)(=O)c1ccccc1)Nc1ccc(Cl)cn1	Pol beta inh 31.6µM
O=C(O)c1ccc2c(ccc3nn(-c4ccc(/C=C/c5ccc(-n6nc7ccc8cc(C(=O)O)ccc8c7n6)cc5[S+](=O)([O-])[O-])c([S+](=O)([O-])[O-])c4)nc32)c1	Pol iota inh inconclusive, FEN1 inh 3.16µM, POLK inh 1.78µM (no result: Pol beta inh, Pol eta inh, Tb PGK inh)
CCc1cccc2c(C(O)(c3c[nH]c4c(CC)cccc34)c3c[nH]c4c(CC)cccc34)c[nH]c12	none (no result: Pol beta inh, Pol eta inh, Tb PGK inh)
CC(=O)N1CCc2c(sc3nc(SCC(C)C)n(-c4ccc(C)c(Cl)c4)c(=O)c23)C1	Pol iota inh inconclusive, Pol eta inh inconclusive
Nc1ccc(C(=O)OCCc2ccccc2)cc1	none (no result: Pol beta inh)
COc1cc(/C=C2\SC(=O)N(c3ccc(Cl)cc3)C2=O)cc([N+](=O)[O-])c1O	Pol iota inh 6.31µM, Pol beta inh 56.2µM, FEN1 inh inconclusive, POLK inh inconclusive
COc1cccc(CNC(=O)CCc2c(C)c3cc4c(C)coc4cc3oc2=O)c1	none
Cc1ccc(S(=O)(=O)N2CCCCC2)cc1NC(=O)Cn1ncc(Cl)c(Cl)c1=O	Pol iota inh inconclusive, Pol eta inh 56µM (no result: Pol beta inh)
O=C(Cn1ncc(Cl)c(Cl)c1=O)Nc1ccc2c(c1)OCO2	Pol iota inh inconclusive, Pol eta inh inconclusive (no result: Pol beta inh)
Cc1ccc(CCNC(=O)c2cc3cc4cc(C)ccc4nc3s2)cc1	Pol beta inh inconclusive
CC(C)=CCc1c(O)cc2oc3c(CC=C(C)C)c(O)c(O)c(CC=C(C)C)c3c(=O)c2c1O	Pol iota inh inconclusive, Pol beta inh 44.7µM, POLK inh 79.4µM, Pol eta inh 39.8µM
CCOc1ccc(NC(=O)Cn2cc(C(=O)c3ccccc3)c(=O)c3cc(OC)ccc32)cc1	none
COC(=O)c1ccc(=O)c2nc3/c(=C/O)c(O)cc(=O)c3[nH]c12	Pol iota inh inconclusive, Pol beta inh inconclusive, FEN1 inh 40µM, POLK inh 14µM, Pol eta inh 28µM
CO[C@@]1(NC(=O)CSCC#N)C(=O)N2C(C(=O)O)=C(CSc3nnnn3C)CSC21 (some centres not stated)	none (no result: Pol iota inh, Pol beta inh, FEN1 inh, Pol eta inh, Tb PGK inh)
COc1cccc(N2CC34C=CC(O3)C(C(=O)O)C4C2=O)c1 (configuration not stated)	Pol iota inh inconclusive, Pol beta inh inconclusive, POLK inh inconclusive, Pol eta inh 14µM
CC(C)(C)c1ccc(NC(=O)CSc2nnc3scc(-c4ccccc4)n23)cc1	none (no result: Pol eta inh, Tb PGK inh)
O=C1NC(c2ccc(Br)cc2)=N/C1=C/c1ccco1	Pol beta inh inconclusive
Cc1ccc(Cn2c(C3CCCN3c3nc(-c4cc(Cl)c(N)c(Cl)c4)cs3)nc3cc(C(=O)NCCCO)ccc32)cc1 (configuration not stated)	Pol iota inh 45µM (no result: Pol beta inh)
NC(=O)N/N=C/c1cn(-c2ccccc2)nc1-c1cccs1	none
COc1ccc(C(=O)Oc2ccc(/C=N/Nc3ccc(Cl)c(C(=O)O)c3)cc2OC)cc1	Pol beta inh inconclusive, FEN1 inh inconclusive, Pol eta inh 79µM
O=C1/C(=C\c2cccc(O)c2O)SC(=S)N1Cc1ccccc1	Pol iota inh inconclusive, Pol eta inh inconclusive
COc1ccc(N2CCN(C(c3ccccc3)c3sc4nc(-c5ccco5)nn4c3O)CC2)cc1 (configuration not stated)	none
Cc1ccn2c(=O)nc(SCC(=O)Nc3ccc4c(c3)OCCO4)nc2c1	Pol iota inh 56µM, Pol eta inh inconclusive (no result: Pol beta inh)
CCOC(=O)C1CCN(c2ncnc3c2cnn3-c2ccccc2)CC1	none
COC(=O)c1cc(=O)c(O)c2c(O)c(O)ccc2c1	POLK inh 1.12µM (no result: Pol iota inh, Pol beta inh, FEN1 inh, Pol eta inh, Tb PGK inh)
O=C(N/N=C/c1cc(Cl)cc([N+](=O)[O-])c1O)C1CC1	Pol iota inh inconclusive, Pol beta inh inconclusive
O=C(O)C1C2C=CC(C2)C1C(=O)Nc1ccccc1Br (configuration not stated)	Pol beta inh 89µM, Pol eta inh inconclusive, Tb PGK inh inconclusive
O=c1c2c(-c3ccco3)csc2nc(SCc2cn3cccnc3n2)n1-c1ccccc1	Pol iota inh inconclusive, Pol eta inh 11µM
COc1ccc(NC(=O)C2=C(C)Nc3ncnn3C2c2ccc[nH]2)cc1 (configuration not stated)	Pol iota inh inconclusive, Pol beta inh 79.4µM, Pol eta inh inconclusive
CC(=O)c1ccc(NC(=S)N2CCN(c3ccccn3)CC2)cc1	Pol eta inh 89µM
Cc1ccc(C)c(NC(=O)CSc2ncc(S(=O)(=O)c3ccc(C)c(Cl)c3)c(=O)[nH]2)c1	none
COc1ccc(OCC(=O)OCc2cc(=O)n3nc(C4CCCCC4)sc3n2)cc1	Pol iota inh inconclusive, Pol beta inh 45µM
